According to PubChem BioAssay (NCATS):
“And” between values parts separate entries of the source, which are not always exact repeats. Equal values may be shown once. Records with an inconclusive call do not appear. Unmarked numbers belong to inactive results. The source made the active and inactive calls. Calls follow the shape of the dose curve; as a rule, active = well fitted curve in the direction sought with a large enough effect; inconclusive = small, poorly fitted or top-dose-only effect, or another doubt; inactive = no such curve, though single readings can be large; an effect the other way counts as inactive or inconclusive.

Tested on: Zika virus NS2B-NS3 protease (linked construct)
Test: 384 well plate NINDS Rhodamine confirmatory qHTS for Zika virus inhibitors (AID 1347164);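 also: fluorescence from protease cleavage of Ac-LKRR-rhodamine 110 substrate; potency is read from the fitted curve at half-maximal effect; nearly all actives have a fitted effect of over 65% in size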
Details: rhodamine-110 peptide substrate fluorescence
In short: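 Fluorescence read at ex 485 nm/em 538 nm, 25 min after adding 10 microM Ac-LKRR-Rd substrate at room temperature in the dark; signal normalized to no-enzyme and no-inhibitor controls. Enzyme final 5, 30 or 60 nM; compounds, ~15 min preincubation.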

Row | SMILES | Potency
1 | O=C1C(I)=CC(=C(c2cc(I)c(O)c(I)c2)c2ccccc2C(=O)O)C=C1I | 8.91 µM (active)
2 | O=C(O)c1cc(Oc2ccc(C(F)(F)F)cc2Cl)ccc1[N+](=O)[O-] | 316 µM (active)
3 | CC1=C(O)C(=O)C=C2C1=CC=C1[C@@]2(C)CC[C@@]2(C)[C@@H]3C[C@](C)(C(=O)O)CC[C@]3(C)CC[C@]12C | 28.2 µM (active)
4 | CN(C)[C@@H]1C(=O)C(C(N)=O)=C(O)[C@@]2(O)C(=O)C3=C(O)c4c(O)cccc4[C@@](C)(O)[C@H]3[C@H](O)[C@@H]12 | 50.1 µM (active) and 2.51 µM (active)

Biological target: Lysine-specific demethylase 5B (Homo sapiens) (UniProt Q9UGL1)
Sequence (Q9UGL1 whole entry, looked up): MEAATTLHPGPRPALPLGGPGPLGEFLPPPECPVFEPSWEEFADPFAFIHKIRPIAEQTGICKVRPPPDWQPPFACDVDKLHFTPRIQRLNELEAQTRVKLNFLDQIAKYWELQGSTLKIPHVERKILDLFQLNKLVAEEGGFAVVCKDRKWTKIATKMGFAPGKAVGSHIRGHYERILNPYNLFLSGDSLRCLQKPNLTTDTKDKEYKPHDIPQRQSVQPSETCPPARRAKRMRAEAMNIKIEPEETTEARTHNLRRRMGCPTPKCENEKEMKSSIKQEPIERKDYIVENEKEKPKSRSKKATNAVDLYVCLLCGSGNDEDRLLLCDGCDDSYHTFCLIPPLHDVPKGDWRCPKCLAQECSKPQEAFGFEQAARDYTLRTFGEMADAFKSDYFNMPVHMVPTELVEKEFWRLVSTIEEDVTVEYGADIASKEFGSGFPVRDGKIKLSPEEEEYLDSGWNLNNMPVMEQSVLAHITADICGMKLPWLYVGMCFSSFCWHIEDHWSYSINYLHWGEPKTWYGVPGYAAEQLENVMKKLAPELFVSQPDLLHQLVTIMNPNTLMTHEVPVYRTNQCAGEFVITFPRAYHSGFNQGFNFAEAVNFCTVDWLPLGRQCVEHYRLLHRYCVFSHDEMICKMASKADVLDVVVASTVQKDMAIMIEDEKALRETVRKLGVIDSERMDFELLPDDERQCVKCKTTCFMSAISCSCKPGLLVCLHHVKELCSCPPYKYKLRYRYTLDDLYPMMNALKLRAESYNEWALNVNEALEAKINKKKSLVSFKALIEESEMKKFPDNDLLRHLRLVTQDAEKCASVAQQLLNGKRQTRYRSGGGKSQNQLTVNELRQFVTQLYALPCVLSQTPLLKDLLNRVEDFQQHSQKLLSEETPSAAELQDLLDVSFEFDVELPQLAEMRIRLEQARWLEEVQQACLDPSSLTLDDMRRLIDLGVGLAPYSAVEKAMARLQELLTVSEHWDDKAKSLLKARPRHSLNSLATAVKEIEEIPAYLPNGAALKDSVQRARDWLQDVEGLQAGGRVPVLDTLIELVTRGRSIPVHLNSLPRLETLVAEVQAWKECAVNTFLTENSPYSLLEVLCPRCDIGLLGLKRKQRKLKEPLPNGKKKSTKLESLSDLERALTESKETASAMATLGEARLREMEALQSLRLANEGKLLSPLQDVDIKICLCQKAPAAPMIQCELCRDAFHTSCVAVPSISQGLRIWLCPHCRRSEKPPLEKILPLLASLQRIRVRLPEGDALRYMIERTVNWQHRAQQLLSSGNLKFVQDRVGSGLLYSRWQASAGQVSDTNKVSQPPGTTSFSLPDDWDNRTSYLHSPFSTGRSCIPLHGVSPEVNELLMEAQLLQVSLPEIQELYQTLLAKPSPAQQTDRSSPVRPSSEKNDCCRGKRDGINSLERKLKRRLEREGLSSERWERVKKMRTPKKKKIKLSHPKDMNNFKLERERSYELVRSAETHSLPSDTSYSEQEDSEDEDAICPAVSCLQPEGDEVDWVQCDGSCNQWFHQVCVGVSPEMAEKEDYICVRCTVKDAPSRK
Test: Optimization screen for KDM5B Histone Demethylases FDH coupled qHTS against the LOPAC library (AID 1347166); also: 0% is about no effect
Details: KDM5B demethylation, FDH-coupled NADH fluorescence (FDH is formaldehyde dehydrogenase); series mostly up to 57.5 µM; activity, negative = inhibition: at the top concentration
In short: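 KDM5BDeltaAP (200nM final) in 50mM HEPES pH 7.5, 0.01% Tween-20 was preincubated with compound for 10 min at room temperature. A substrate mix of 12.5uM H3K4Me3, 25uM a-ketoglutarate, ascorbate, Fe2+, NAD+ and formaldehyde dehydrogenase was then added. NADH fluorescence (340/450 nm) was read initially and after 30 min.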

Row | SMILES | activity, negative = inhibition
5 | Cc1c(C(=O)c2cccc3ccccc23)c2cccc3c2n1[C@H](CN1CCOCC1)CO3 | -15.1%
6 | O=C(Cc1ccc(Cl)c(Cl)c1)N1CCCCC1CN1CCCC1 (stereo unspecified) | -6.44%
7 | NC1CC1c1ccccc1 (stereo unspecified) | -5%
8 | CCCN(CCC)[C@@H]1CCc2ccc(O)cc2C1 | 3.21%
9 | CC[C@@H](C(N)=O)N1CCCC1=O | -1.49%
10 | CC[C@@]1(O)C(=O)OCc2c1cc1n(c2=O)Cc2cc3ccccc3nc2-1 | 565%
11 | c1ccc(CCCN2CCN(CCOC(c3ccccc3)c3ccccc3)CC2)cc1 | -8.57%
12 | C/C=C(/C)C(=O)O[C@H]1C(C)=C2[C@H]([C@@H]1OC(=O)CCCCCCC)[C@@](C)(OC(C)=O)C[C@H](OC(=O)CCC)[C@@]1(O)[C@H]2OC(=O)[C@@]1(C)O | -27.4%
13 | NC(=O)CN1CC(O)CC1=O (stereo unspecified) | -6.36%
14 | O=C(O)[C@@H]1CCN1 | -3.84%
15 | O=C1CCCN1CC#CCN1CCCC1 | -15.6%
16 | S=C(NC1CCCCC1)N1CCC(c2cnc[nH]2)CC1 | -5.95%
17 | c1ccc2sc(C3(N4CCCCC4)CCCCC3)cc2c1 | -7.11%
18 | C[C@]12N[C@H](Cc3ccccc31)c1ccccc12 | -4.12%
19 | Cn1cnc(CCN)c1 | -6.57%
20 | NCc1cc(=O)[nH]o1 | -2.29%
21 | NC(CP(=O)(O)O)C(=O)O (stereo unspecified) | -6.53%
22 | CC(Cc1ccc(O)cc1)NCC(O)c1cc(O)cc(O)c1 (stereo unspecified) | -8.76%
23 | Clc1cnc(Oc2ccc(Oc3ncc(Cl)cc3Cl)cc2)c(Cl)c1 | -7.93%
24 | CCCCc1ccc(C(=O)O)nc1 | -11.1%
25 | CCCN1CCC[C@H](c2cccc(O)c2)C1 | -2.97%
26 | NC(CCP(=O)(O)O)C(=O)O (stereo unspecified) | -6.67%
27 | NC(N)=NOCCC(N)C(=O)O (stereo unspecified) | 2.2%
28 | CN1C2CCC1CC(OC(=O)c1cc(Cl)cc(Cl)c1)C2 (stereo unspecified) | -3.11%

Tested on: not listed separately
Test: Tertiary RLuc qRT-PCR qHTS assay for Zika virus inhibitors (AID 1347169); also: top concentration of the series differs between compounds; % is scaled to controls: 0 for no effect and ±100 for the full control effect; nearly all actives have a fitted effect of over 55% in size
Details: infected Vero cells, reporter luminescence, 48-72 h; series mostly up to 45.9 µM; activity change, negative = inhibition: at the top concentration
In short: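 Luminescence read-out: live-cell Renilla luciferase substrate applied to infected Vero cells, signal measured after 1-1.5 hrs. Cells had received compound before ZIKV-RLuc (Cambodian strain, MOI 1-2) infection and were incubated 48-72 hrs at 37 degrees C.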

Row | SMILES | activity change, negative = inhibition
29 | O=C1C(I)=CC(=C(c2cc(I)c(O)c(I)c2)c2ccccc2C(=O)O)C=C1I | 34.1% [at 1.74 µM]
30 | O=C(O)c1cc(Oc2ccc(C(F)(F)F)cc2Cl)ccc1[N+](=O)[O-] | 35.5% [at 1.74 µM]
31 | CN(C)[C@@H]1C(=O)C(C(N)=O)=C(O)[C@@]2(O)C(=O)C3=C(O)c4c(O)cccc4[C@@](C)(O)[C@H]3[C@H](O)[C@@H]12 | -12.8%
